Assay outcomes as filed in PubChem.
Anthrax LF prot: Bacillus anthracis LF protease inhibitors, primary screen, biochemical, multiplex microsphere, MLPCN library | 360,000 compounds, 0.12% hits | Lethal factor (Bacillus anthracis), P15917 | multiplex microsphere protease cleavage assay | inhibition, % at 10 µM
Target sequence (P15917 whole entry, looked up): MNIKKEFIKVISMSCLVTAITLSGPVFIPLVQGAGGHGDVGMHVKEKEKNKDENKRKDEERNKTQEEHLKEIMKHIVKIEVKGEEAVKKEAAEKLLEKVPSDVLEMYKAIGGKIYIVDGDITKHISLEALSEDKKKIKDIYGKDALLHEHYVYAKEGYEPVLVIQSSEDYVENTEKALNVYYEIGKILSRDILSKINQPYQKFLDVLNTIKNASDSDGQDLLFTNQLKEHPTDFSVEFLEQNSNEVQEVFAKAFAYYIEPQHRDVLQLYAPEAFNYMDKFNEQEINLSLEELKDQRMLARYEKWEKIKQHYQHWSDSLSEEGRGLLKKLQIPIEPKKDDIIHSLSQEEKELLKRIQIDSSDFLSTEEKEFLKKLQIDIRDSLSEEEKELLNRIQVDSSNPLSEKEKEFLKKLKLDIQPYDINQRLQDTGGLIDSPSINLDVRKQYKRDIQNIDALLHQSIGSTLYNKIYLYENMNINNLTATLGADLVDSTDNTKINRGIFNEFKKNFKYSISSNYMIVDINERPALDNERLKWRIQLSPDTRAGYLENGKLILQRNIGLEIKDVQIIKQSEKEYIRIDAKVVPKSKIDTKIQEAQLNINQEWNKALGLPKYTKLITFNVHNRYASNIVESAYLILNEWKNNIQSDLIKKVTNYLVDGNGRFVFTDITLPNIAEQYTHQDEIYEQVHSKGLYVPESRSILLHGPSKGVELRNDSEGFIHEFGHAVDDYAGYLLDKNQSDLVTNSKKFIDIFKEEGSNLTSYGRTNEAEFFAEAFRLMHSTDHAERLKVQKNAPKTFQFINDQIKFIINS
BoNT-A LC inh2: BoNT/A light chain protease inhibitors, primary screen, biochemical, flow cytometry, MLPCN library | AID 588499, 2011 | multiplex microsphere protease substrate cleavage | inhibition, % at 10 µM | 360,000 compounds, 0.17% hits
Bead autofluor: flagged as autofluorescent in microsphere protease counterscreen. compound autofluorescence counterscreen, microsphere flow cytometry; hits give high values. fluorescence intensity (concentration not given with the values). 360,000 compounds, 3.1% hits; in the data active = fluorescence intensity above about 16000; inconclusive = no clear call, values can overlap the other calls
BoNT F protease: BoNT/F light chain protease inhibitors, primary screen, biochemical, flow cytometry, MLPCN library | Multiplex microsphere protease cleavage assay | 360,000 compounds, 0.22% hits | inhibition, % at 10 µM; in the data active = inhibition above about 35%, passing the limit was not always enough; inconclusive = no clear call, values can overlap the other calls
BoNTA LC inh 1: BoNT/A light chain protease inhibitors, confirmation, biochemical, flow cytometry, cherry pick 1; shares compounds with BoNT F protease; multiplex microsphere protease assay; inhibition, % at 10 µM; 720 compounds, 3% hits; in the data active = inhibition above about 32%
BoNT-F LC CP1: BoNT/F light chain protease inhibitors, confirmation, biochemical, flow cytometry, cherry pick 1; shares compounds with BoNT F protease; multiplex microsphere protease cleavage assay; inhibition, % at 10 µM; 720 tested, under 10 active; AID 602140, 2011; call rule not given here
Anthrax LF CP1: Bacillus anthracis LF protease inhibitors, confirmation, biochemical, multiplex microsphere, cherry pick 1 | shares compounds with BoNT F protease | multiplex microsphere protease cleavage assay | inhibition, % at 10 µM | 720 tested, under 10 active; call rule not given here
Hits are given with their value. Shown are actives, neighbours in structure and some others; about 3.5% of the full set was active somewhere. Rule as the data show it, unless noted: active = inhibition above about 30%; inconclusive = no clear call, values can overlap the other calls; inactive = below that.

c1ccc2c(C3=NNC(=NC4CC4)SC3)c[nH]c2c1 was read as Anthrax LF prot inactive, BoNT-A LC inh2 41, Bead autofluor inactive, BoNT F protease inactive, BoNTA LC inh 1 inactive, BoNT-F LC CP1 inactive and Anthrax LF CP1 inactive.
`CCCCOc1ccc(C(=O)CCN2CCOCC2)cc1` gave Anthrax LF prot inactive, BoNT-A LC inh2 inactive, Bead autofluor inactive, BoNT F protease inactive, BoNTA LC inh 1 inactive, BoNT-F LC CP1 inactive and Anthrax LF CP1 inactive.
Screening CCC(CC)C(=O)NCc1ccc2c(c1)cc(C)n2C returned Anthrax LF prot inactive, BoNT-A LC inh2 32, Bead autofluor inactive, BoNT F protease inactive, BoNTA LC inh 1 inactive, BoNT-F LC CP1 inactive and Anthrax LF CP1 inactive.
For CCSc1nnc(-c2sc3nnc(-c4ccccc4)c(-c4ccccc4)c3c2N)o1 the results were Anthrax LF prot 56, BoNT-A LC inh2 80, Bead autofluor inactive, BoNT F protease 52, BoNTA LC inh 1 86, BoNT-F LC CP1 inactive and Anthrax LF CP1 40.
For CC1(C(=O)N2CCN(Cc3ccccc3Cl)CC2)CC1(Cl)Cl (stereo not drawn) the results were Anthrax LF prot inactive, BoNT-A LC inh2 inactive, Bead autofluor inactive and BoNT F protease inconclusive.
C=CCOc1ccc(/C=C/C(=O)OCC(=O)NCc2cccs2)cc1 was read as Anthrax LF prot inactive, BoNT-A LC inh2 inactive, Bead autofluor inactive and BoNT F protease inactive.
Screening COc1ccc(S(=O)(=O)NC(C)C(=O)NCc2cccnc2)cc1OC (stereo not drawn) returned Anthrax LF prot inactive, BoNT-A LC inh2 inactive, Bead autofluor inactive, BoNT F protease 44, BoNTA LC inh 1 inactive, BoNT-F LC CP1 inactive and Anthrax LF CP1 inactive.
For CC(Oc1ccc(Br)cc1)c1nc2c3ccccc3nc(=S)n2[nH]1 (stereo not drawn) the results were Anthrax LF prot inactive, BoNT-A LC inh2 inactive, Bead autofluor inactive, BoNT F protease 36, BoNTA LC inh 1 inactive, BoNT-F LC CP1 inactive and Anthrax LF CP1 inactive.
Screening CCCCCc1c(O)nc(SCCN(CC)CC)[nH]c1=O returned Anthrax LF prot inactive, BoNT-A LC inh2 inactive, Bead autofluor inactive and BoNT F protease inactive.
CCCC(CCC)c1nc2ccncc2[nH]1 was read as Anthrax LF prot inactive, BoNT-A LC inh2 inactive, Bead autofluor inactive, BoNT F protease 41, BoNTA LC inh 1 inactive, BoNT-F LC CP1 inactive and Anthrax LF CP1 inactive.
For COc1ccc(CN2C(=O)C(CC(=O)NCc3cccs3)CC(C(=O)N3CCOCC3)=C2C)cc1 (stereo not drawn) the results were Anthrax LF prot inactive, BoNT-A LC inh2 inactive, Bead autofluor inactive and BoNT F protease inactive.
Screening CCOc1ccc(OCCOCCNCCOC)cc1 returned Anthrax LF prot inactive, BoNT-A LC inh2 inactive, Bead autofluor inactive, BoNT F protease 41, BoNTA LC inh 1 inactive, BoNT-F LC CP1 inactive and Anthrax LF CP1 inactive.
CCOC(=O)NCc1ccc2c(c1)cc(C)n2C was read as Anthrax LF prot 42, BoNT-A LC inh2 41, Bead autofluor inactive, BoNT F protease inactive, BoNTA LC inh 1 inactive, BoNT-F LC CP1 inactive and Anthrax LF CP1 inactive.
For CCOc1cc(CNCC(O)c2ccccc2)cc(Cl)c1OC (stereo not drawn) the results were Anthrax LF prot inactive, BoNT-A LC inh2 inactive, Bead autofluor inactive, BoNT F protease 41, BoNTA LC inh 1 inactive, BoNT-F LC CP1 inactive and Anthrax LF CP1 inactive.
`COc1cccc(OCCNC(=O)c2cc(OC)c(OC)c(OC)c2)c1` gave Anthrax LF prot inactive, BoNT-A LC inh2 inactive, Bead autofluor inactive, BoNT F protease 40, BoNTA LC inh 1 inactive, BoNT-F LC CP1 inactive and Anthrax LF CP1 inactive.
For COc1ccc(CNc2oc(Cc3cccc4ccccc34)nc2C#N)cc1 the results were Anthrax LF prot inactive, BoNT-A LC inh2 inactive, Bead autofluor inactive and BoNT F protease inactive.
`COc1cc2[nH]c(C(=O)N3CCN(c4ccccc4F)CC3)cc2c(OC)c1OC` gave Anthrax LF prot inactive, BoNT-A LC inh2 inactive, Bead autofluor inactive and BoNT F protease inactive.
Screening Cc1cc2cc(CNC(=O)Nc3ccccc3)ccc2[nH]1 returned Anthrax LF prot inactive, BoNT-A LC inh2 55, Bead autofluor inactive, BoNT F protease inactive, BoNTA LC inh 1 inactive, BoNT-F LC CP1 inactive and Anthrax LF CP1 inactive.
CN(C)S(=O)(=O)c1ccc(N2CCCC2)c(C(=O)N2CCN(S(=O)(=O)c3ccccc3F)CC2)c1 was read as Anthrax LF prot inactive, BoNT-A LC inh2 inactive, Bead autofluor inconclusive and BoNT F protease inactive.
COc1ccccc1CN1CCNC(=O)C1CC(=O)NCc1c(C)n[nH]c1C (stereo not drawn) was read as Anthrax LF prot inactive, BoNT-A LC inh2 inactive, Bead autofluor inactive, BoNT F protease 41, BoNTA LC inh 1 inactive, BoNT-F LC CP1 inactive and Anthrax LF CP1 inactive.
`Cn1cnc([N+](=O)[O-])c1Sc1nc2ccccc2[nH]1` gave Anthrax LF prot 34, BoNT-A LC inh2 inactive, Bead autofluor inactive, BoNT F protease inactive, BoNTA LC inh 1 inactive, BoNT-F LC CP1 inactive and Anthrax LF CP1 inactive.
Screening Cc1cc2cc(CNC(=O)C(C)Oc3ccccc3)ccc2n1C (stereo not drawn) returned Anthrax LF prot inactive, BoNT-A LC inh2 90, Bead autofluor inactive, BoNT F protease inactive, BoNTA LC inh 1 inactive, BoNT-F LC CP1 inactive and Anthrax LF CP1 inactive.
`CCN(c1cccc(C)c1)S(=O)(=O)c1ccc2c(c1)oc(=O)n2C` gave Anthrax LF prot inactive, BoNT-A LC inh2 inactive, Bead autofluor inactive and BoNT F protease inactive.
`Nc1ccc(-c2nnn(CC(=O)N3CCCCC3)n2)cc1` gave Anthrax LF prot 46, BoNT-A LC inh2 inactive, Bead autofluor inactive, BoNT F protease inconclusive, BoNTA LC inh 1 inactive, BoNT-F LC CP1 inactive and Anthrax LF CP1 inactive.
Cc1cc2cc(CNC(=O)Nc3ccccc3)ccc2n1C was read as Anthrax LF prot inactive, BoNT-A LC inh2 56, Bead autofluor inactive, BoNT F protease inactive, BoNTA LC inh 1 inactive, BoNT-F LC CP1 inactive and Anthrax LF CP1 inactive.
COCCNC(=O)C1Cc2cc(S(=O)(=O)N3CCCC3)ccc2N1C(C)=O (stereo not drawn) was read as Anthrax LF prot inactive, BoNT-A LC inh2 inactive, Bead autofluor inactive and BoNT F protease inactive.
Screening CSc1ccccc1NC(=O)CN(C)C(=O)COc1cccc2cccnc12 returned Anthrax LF prot inactive, BoNT-A LC inh2 inactive, Bead autofluor inactive and BoNT F protease inactive.
Screening Cc1cc2cc(CNC(=O)c3cccs3)ccc2n1C returned Anthrax LF prot inactive, BoNT-A LC inh2 79, Bead autofluor inactive, BoNT F protease inactive, BoNTA LC inh 1 inactive, BoNT-F LC CP1 inactive and Anthrax LF CP1 inactive.
For Cc1cc(N2CCCC2)ccc1NC(=O)COc1ccccc1 the results were Anthrax LF prot inactive, BoNT-A LC inh2 inactive, Bead autofluor inactive and BoNT F protease inactive.
CCc1cc2cccc(C)c2nc1SCC(=O)NC1CCCC1 was read as Anthrax LF prot inactive, BoNT-A LC inh2 inactive, Bead autofluor inactive, BoNT F protease 37, BoNTA LC inh 1 inactive, BoNT-F LC CP1 inactive and Anthrax LF CP1 inactive.
